Three compounds from PubChem BioAssay AID1573 (National Center for Advancing Translational Sciences (NCATS), 2009) can be followed below.

Inconclusive results are not listed. Calls of active or inactive are those of the source. Calls come from the whole dose curve; as a rule, active = well fitted inhibition curve with a large enough effect; inconclusive = small, poorly fitted or top-dose-only effect; inactive = no such curve, though single readings can be large or run the other way.

This experiment deals with Thyroid hormone receptor beta (Homo sapiens) (UniProt P10828). The experiment in a line: Concentration Response Confirmation Assay for Inhibitors of the Interaction of Thyroid Hormone Receptor and Steroid Receptor Coregulator 2. The note with it: TRb LBD + Texas Red SRC2 peptide, fluorescence polarization, 5 h; series mostly up to 92.2 µM. From the text: NIH Molecular Libraries Probe Production Network [MLPCN] NIH Chemical Genomics Center [NCGC] MLPCN Grant: DK058080 Assay Provider: R. Kip Guy, St. Jude Children's Research Hospital NCGC Assay Overview: Thyroid receptor (TR) regulates many homeostatic processes including basal metabolism, cardiovascular function, body weight, and lipid trafficking. TR modulators are potential therapeutics for obesity and hyperlipidemias but current thyroid analogs have undesirable side effects, particularly cardiac stimulation. To identify inhibitors that specifically prevent the interaction of TR with the steroid receptor coregulator 2 (SRC2), a fluorescence polarization assay was screened. This assay detects interaction of the ligand-binding domain of human TRb with a Texas Red labeled SRC2 peptide, corresponding to a 20 amino acid region of the nuclear receptor interaction domain (Arnold et al., 2006). Small molecule inhibitors that block the interaction of TR and SRC2 are detected by a decrease in fluorescence polarization. This assay is a confirmation assay for AID 1469. Arnold, L. A.; Estebanez-Perpina, E.; Togashi, M.; Shelat, A.; Ocasio, C. A.; McReynolds, A. C.; Nguyen, P.; Baxter, J. D.; Fletterick, R. J.; Webb, P.; Guy, R. K. A high-throughput screening method to identify small molecule inhibitors of thyroid hormone receptor coactivator binding. Sci STKE 2006, p 13.
Thyroid hormone receptor beta (Homo sapiens), sequence (P10828 whole entry, looked up, the tested form may be a part): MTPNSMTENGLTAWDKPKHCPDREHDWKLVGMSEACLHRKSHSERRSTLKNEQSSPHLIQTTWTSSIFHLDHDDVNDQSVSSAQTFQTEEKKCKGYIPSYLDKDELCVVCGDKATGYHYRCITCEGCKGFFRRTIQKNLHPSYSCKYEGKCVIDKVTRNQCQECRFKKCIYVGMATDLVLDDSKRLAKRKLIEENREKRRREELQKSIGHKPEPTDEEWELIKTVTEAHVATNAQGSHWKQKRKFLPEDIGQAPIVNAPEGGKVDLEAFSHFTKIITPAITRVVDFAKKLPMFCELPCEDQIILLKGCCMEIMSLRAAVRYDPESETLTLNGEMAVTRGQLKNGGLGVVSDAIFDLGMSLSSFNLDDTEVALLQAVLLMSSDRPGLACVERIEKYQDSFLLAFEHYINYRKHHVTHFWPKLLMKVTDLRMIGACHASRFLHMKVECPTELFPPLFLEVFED
NCGC Assay Protocol Summary: For screening, 5 uL/well 0.6 uM TRb and 20 nM SRC2 Texas Red in protein buffer (20mM Tris hydrochloride, 100mM NaCl, 10% glycerol, 1mM EDTA, 0.01% NP-40, 1mM DTT, 1uM T3 and 5% DMSO) was dispensed into black solid 1536-well plates (Grenier) using a solenoid-based dispenser. […] The plates were read by an Envision (Perkin Elmer) to detect fluorescence polarization of SRC2 Texas Red (555 nm excitation and 632 nm emission). […] Keywords: NIH Roadmap, MLPCN, MLI, MLSMR, qHTS, NCGC, qHTS, thyroid hormone receptor, steroid receptor coactivator, fluorescence polarization
For orientation: Fluorescence polarisation rises when a labelled molecule tumbles more slowly, as on binding a larger partner.
Regarding `CCn1nc(-c2cccs2)nc2c(=O)n(C)c(=O)nc1-2`, the Potency result was “inactive”.

In the case of `CN1CC[C@@]2(C)c3cc(O)ccc3N(C)C2O1` (stereo partly drawn), the Potency is 25.1 µM (active).

For the compound `COP(=S)(OC)Oc1ccc([N+](=O)[O-])cc1`, the Potency was 25.1 µM (active).
